Experimental data: the supplement of paper PMC9262897, “Low-cost anti-mycobacterial drug discovery using engineered E. coli” (Nature Communications, 2022)
Counter-ions that a name gives are not always drawn. ± gives the standard deviation of the averaged measurements.

Assays:
Assay in all cases: growth (OD600 after 10 h); higher = more growth (less inhibition)
[1] = system: E. coli TESEC Alr+ wild-type control; settings: compound 0.1 mM; raw OD600 reference: median of DMSO wells 0.241, cell-free background 0.041
Procedure: (§1)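 TESEC Mtb Alr E. coli, or the Alr+ wild-type control, in 384-well plates with Prestwick library compounds at 0.1 mM and 1% DMSO, across arabinose induction levels of 1E3 to 1E7 nM. Growth is read as OD600 after 10 h at 37 °C in triplicate biological replicates.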

E. coli TESEC Mtb Alr [2] = settings: compound 0.1 mM
Procedure: as §1

E. coli TESEC Mtb Asd = settings: compound 0.1 mM
Procedure: (§2)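 TESEC E. coli strains in which the native enzyme is deleted and replaced by arabinose-inducible Mtb Asd, DapB, CysH or TrpD, each grown in its selective medium. Strains were screened against the Prestwick library at 0.1 mM and 1% DMSO in 384-well format at low and high arabinose induction. Growth is read as OD600 after 10 h in triplicate.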

E. coli TESEC Mtb DapB = settings: compound 0.1 mM
Procedure: as §2

[3] = system: E. coli TESEC Alr+ wild-type control; settings: compound 0.1 mM; raw OD600 reference: median of DMSO wells 0.49, cell-free background 0.052
Procedure: (§3)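 TESEC Mtb Alr E. coli (ΔaraC ΔtolC ΔentC Δalr ΔdadX, arabinose-inducible Mtb Alr) or the Alr+ wild-type control strain, grown in defined M9-fructose medium without D-alanine in 96-well plates with Prestwick library compounds at 0.1 mM and 1% DMSO. Low Alr induction is 0.1 µM arabinose and high induction is 10 mM arabinose.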

E. coli TESEC Mtb Alr [4] = settings: compound 0.1 mM; remark: listed apart in the source
Procedure: as §3

[5] = arabinose 1000 nM, raw OD600 reference: median of DMSO wells 0.294, cell-free background 0.041
[6] = arabinose 10000 nM, raw OD600 reference: median of DMSO wells 0.264, cell-free background 0.041
[7] = arabinose 100000 nM, raw OD600 reference: median of DMSO wells 0.201, cell-free background 0.041
[8] = arabinose 1000000 nM, raw OD600 reference: median of DMSO wells 0.193, cell-free background 0.041
[9] = arabinose 10000000 nM, raw OD600 reference: median of DMSO wells 0.146, cell-free background 0.041
[10] = arabinose induction (level): High, raw OD600 reference: median of DMSO wells 0.331, cell-free background 0.041
[11] = arabinose induction (level): Low, raw OD600 reference: median of DMSO wells 0.417, cell-free background 0.041
[12] = arabinose induction (level): High, raw OD600 reference: median of DMSO wells […], cell-free background 0.041
[13] = arabinose induction (level): Low, raw OD600 reference: median of DMSO wells 0.227, cell-free background 0.041
[14] = arabinose 100 nM, raw OD600 reference: median of DMSO wells 0.413, cell-free background 0.052
[15] = arabinose 10000000 nM, raw OD600 reference: median of DMSO wells […], cell-free background 0.052

| SMILES | growth [1] | growth (E. coli TESEC Mtb Alr [2]; [5]) | growth (E. coli TESEC Mtb Alr [2]; [6]) | growth (E. coli TESEC Mtb Alr [2]; [7]) | growth (E. coli TESEC Mtb Alr [2]; [8]) | growth (E. coli TESEC Mtb Alr [2]; [9]) | growth (E. coli TESEC Mtb Asd; [10]) | growth (E. coli TESEC Mtb Asd; [11]) | growth (E. coli TESEC Mtb DapB; [12]) | growth (E. coli TESEC Mtb DapB; [13]) | growth [3] | growth (E. coli TESEC Mtb Alr [4]; [14]) | growth (E. coli TESEC Mtb Alr [4]; [15]) |
| --- | --- | --- | --- | --- | --- | --- | --- | --- | --- | --- | --- | --- | --- |
| CO[C@@]1(NC(=O)CSCC#N)C(=O)N2C(C(=O)O)=C(CSc3nnnn3C)CS[C@@H]21 [Cefmetazole sodium salt] | 0.0393 ± 0.0013 | 0.0392 ± 0.0012 | 0.0395 ± 0.00076 | 0.0392 ± 0.0027 | 0.03973 ± 5.8e-05 | 0.03957 ± 0.00025 | 0.0524 ± 0.0042 | 0.0557 ± 0.0072 | 0.0493 ± 0.0012 | 0.0513 ± 0.0023 | 0.0516 ± 0.012 | 0.0461 ± 0.00055 | 0.0549 ± 0.0037 |
| CC[C@H]1OC(=O)[C@H](C)[C@@H](O[C@H]2C[C@@](C)(OC)[C@@H](O)[C@H](C)O2)[C@H](C)[C@@H](O[C@@H]2O[C@H](C)C[C@H](N(C)C)[C@H]2O)[C@](C)(O)C[C@@H](C)CN(C)[C@H](C)[C@@H](O)[C@]1(C)O [Azithromycin] | 0.04107 ± 0.00015 | 0.0419 ± 0.0015 | 0.03977 ± 0.00031 | 0.0416 ± 0.00058 | 0.03993 ± 0.00025 | 0.0413 ± 0.00057 | 0.0597 ± 0.003 | 0.0647 ± 0.0021 | 0.1 ± 0.088 | 0.0998 ± 0.09 | 0.0526 ± 0.00017 | 0.05527 ± 0.00032 | 0.05133 ± 0.00015 |
| COc1ccccc1O [Guaiacol] | 0.255 ± 0.0046 | 0.314 ± 0.0073 | 0.2742 ± 0.0019 | 0.192 ± 0.012 | 0.203 ± 0.012 | 0.135 ± 0.0042 | 0.212 ± 0.031 | 0.364 ± 0.063 | 0.19 ± 0.008 | 0.202 ± 0.028 | 0.558 ± 0.079 | 0.407 ± 0.016 | 0.356 ± 0.009 |
| O=C(O)c1cn(C2CC2)c2cc(N3CCNCC3)c(F)cc2c1=O [Ciprofloxacin hydrochloride monohydrate] | 0.0408 ± 0.00053 | 0.0398 ± 0.0012 | 0.0399 ± 0.0009 | 0.0402 ± 0.0002 | 0.0391 ± 0.00026 | 0.0402 ± 0.00036 | 0.0484 ± 0.0012 | 0.0498 ± 0.001 | 0.049 ± 0.00046 | 0.0712 ± 0.04 | 0.0505 ± 0.0005 | 0.0528 ± 0.00085 | 0.0527 ± 0.0033 |
| Cc1cnc(C(=O)NCCc2ccc(S(=O)(=O)NC(=O)NC3CCCCC3)cc2)cn1 [Glipizide] | 0.252 ± 0.0045 | 0.289 ± 0.0034 | 0.263 ± 0.0066 | 0.193 ± 0.019 | 0.183 ± 0.0084 | 0.141 ± 0.0039 | 0.341 ± 0.084 | 0.406 ± 0.029 | 0.199 ± 0.032 | 0.256 ± 0.042 | 0.506 ± 0.049 | 0.419 ± 0.0083 | 0.222 ± 0.025 |
| CN1[C@@H]2CC[C@H]1C[C@@H](OC(c1ccccc1)c1ccccc1)C2 [Benztropine mesylate] | 0.1702 ± 0.0017 | 0.219 ± 0.0061 | 0.289 ± 0.037 | 0.165 ± 0.0036 | 0.133 ± 0.0073 | 0.166 ± 0.0023 | 0.137 ± 0.018 | 0.253 ± 0.076 | 0.166 ± 0.0063 | 0.201 ± 0.011 | 0.487 ± 0.029 | 0.4104 ± 0.0035 | 0.288 ± 0.0043 |
| CC1c2cccc(O)c2C(O)=C2C(=O)C3(O)C(O)=C(C(N)=O)C(=O)C(N(C)C)C3C(O)C21 (stereo not drawn) [Doxycycline hydrochloride] | 0.0447 ± 0.00093 | 0.0433 ± 0.002 | 0.0456 ± 0.001 | 0.04713 ± 0.00031 | 0.0487 ± 0.0075 | 0.0461 ± 0.0007 | 0.0572 ± 0.0053 | 0.0534 ± 0.0016 | 0.0563 ± 0.00081 | 0.0531 ± 0.0036 | 0.0579 ± 0.0011 | 0.0647 ± 0.0031 | 0.0602 ± 0.0014 |
| CN(C)CCn1nnnc1SCC1=C(C(=O)O)N2C(=O)[C@@H](NC(=O)Cc3csc(N)n3)[C@H]2SC1 [Cefotiam hydrochloride] | 0.11 ± 0.0087 | 0.039 ± 0.0012 | 0.0413 ± 0.00046 | 0.0507 ± 0.0078 | 0.045 ± 0.00078 | 0.0878 ± 0.0087 | 0.265 ± 0.012 | 0.34 ± 0.061 | 0.218 ± 0.018 | 0.195 ± 0.019 | 0.166 ± 0.096 | 0.0473 ± 0.0012 | 0.244 ± 0.049 |
| COc1ccc(CN2CCN(C(c3ccc(F)cc3)c3ccc(F)cc3)CC2)c(OC)c1OC [Lomerizine hydrochloride] | 0.119 ± 0.0034 | 0.126 ± 0.0034 | 0.0765 ± 0.0014 | 0.137 ± 0.0039 | 0.05757 ± 0.00049 | 0.0717 ± 0.0016 | 0.0685 ± 0.0042 | 0.0562 ± 0.0023 | 0.0966 ± 0.0085 | 0.0956 ± 0.013 | 0.233 ± 0.0047 | 0.248 ± 0.018 | 0.0708 ± 0.013 |
| CC[C@H](C)[C@H]1O[C@]2(CC[C@@H]1C)C[C@@H]1C[C@@H](CC=C(C)C(O[C@H]3C[C@H](OC)[C@@H](O[C@H]4C[C@H](OC)[C@@H](O)[C@H](C)O4)[C@H](C)O3)[C@@H](C)C=CC=C3CO[C@@H]4[C@H](O)C(C)=C[C@@H](C(=O)O1)[C@]34O)O2 (stereo partly drawn) [Ivermectin] | 0.315 ± 0.013 | 0.361 ± 0.0096 | 0.291 ± 0.0046 | 0.393 ± 0.048 | 0.209 ± 0.0085 | 0.222 ± 0.0088 | 0.343 ± 0.072 | 0.318 ± 0.13 | 0.281 ± 0.035 | 0.28 ± 0.041 | 0.525 ± 0.066 | 0.473 ± 0.046 | 0.409 ± 0.038 |
| CCOC(=O)OC(C)OC(=O)[C@@H]1N2C(=O)[C@@H](NC(=O)[C@H](N)c3ccccc3)[C@H]2SC1(C)C (stereo partly drawn) [Bacampicillin hydrochloride] | 0.239 ± 0.011 | 0.305 ± 0.011 | 0.269 ± 0.0047 | 0.356 ± 0.0077 | 0.17 ± 0.0089 | 0.198 ± 0.006 | 0.237 ± 0.13 | 0.325 ± 0.034 | 0.185 ± 0.016 | 0.188 ± 0.0087 | 0.611 ± 0.013 | 0.41 ± 0.0064 | 0.338 ± 0.017 |
| Cc1cc(O)c(C(=O)N[C@@H](C(=O)N[C@@H]2C(=O)N3C(C(=O)O)=C(CSc4nnnn4C)CS[C@H]23)c2ccc(O)cc2)cn1 [Cefpiramide] | 0.2668 ± 0.0012 | 0.3183 ± 0.00044 | 0.245 ± 0.0057 | 0.217 ± 0.015 | 0.208 ± 0.027 | 0.135 ± 0.0067 | 0.356 ± 0.063 | 0.375 ± 0.077 | 0.214 ± 0.007 | 0.239 ± 0.035 | 0.584 ± 0.046 | 0.419 ± 0.016 | 0.3403 ± 0.00045 |
| COc1cc([S+](C)[O-])ccc1-c1nc2cccnc2[nH]1 (stereo not drawn) [Sulmazole] | 0.227 ± 0.0056 | 0.282 ± 0.023 | 0.264 ± 0.0096 | 0.161 ± 0.027 | 0.2 ± 0.0059 | 0.1223 ± 0.00055 | 0.231 ± 0.039 | 0.387 ± 0.049 | 0.18 ± 0.0052 | 0.209 ± 0.0037 | 0.4254 ± 0.0034 | 0.392 ± 0.0053 | 0.342 ± 0.034 |
| COc1cc(C(=O)N2CCOCC2)cc(OC)c1OC [Trimetozine] | 0.253 ± 0.004 | 0.313 ± 0.014 | 0.2694 ± 0.0015 | 0.22 ± 0.0037 | 0.203 ± 0.023 | 0.14 ± 0.0052 | 0.288 ± 0.0085 | 0.441 ± 0.018 | 0.192 ± 0.02 | 0.229 ± 0.0089 | 0.616 ± 0.021 | 0.401 ± 0.0073 | 0.363 ± 0.0044 |
| Oc1ncnc2[nH]ncc12 [Allopurinol] | 0.234 ± 0.0068 | 0.283 ± 0.013 | 0.241 ± 0.0057 | 0.189 ± 0.019 | 0.172 ± 0.0073 | 0.141 ± 0.0016 | 0.449 ± 0.032 | 0.435 ± 0.038 | 0.216 ± 0.019 | 0.234 ± 0.016 | 0.53 ± 0.078 | 0.41 ± 0.013 | 0.34 ± 0.015 |
| CC(=O)CCCCn1c(=O)c2c(ncn2C)n(C)c1=O [Pentoxifylline] | 0.2306 ± 0.0011 | 0.276 ± 0.0075 | 0.2728 ± 0.0025 | 0.203 ± 0.013 | 0.187 ± 0.0042 | 0.134 ± 0.0031 | 0.297 ± 0.079 | 0.387 ± 0.029 | 0.2 ± 0.024 | 0.207 ± 0.019 | 0.489 ± 0.096 | 0.431 ± 0.0088 | 0.363 ± 0.006 |
